Where “and” joins values, the source holds several entries; their conditions need not be identical. Equal values may be shown once. Inconclusive results are not listed. More than one record can exist for a structure, and the calls need not agree. Calls of active or inactive are those of the source. Unless noted, the call rests on the fitted dose curve; in most records, active means well fitted curve in the direction sought with a large enough effect in the repeat runs; inconclusive means weak or mixed curves; inactive means no such curve, though single readings can be large; an effect the other way counts as inactive or inconclusive.
How the values were obtained:
[1] = qHTS assay to identify small molecule antagonists of the glucocorticoid receptor (GR) signaling pathway - cell viability counter screen (AID 720693); further: nearly all actives have a fitted effect of over 55% in size; further: potency means the concentration at half of the fitted maximal effect
[2] = qHTS assay for identifying genotoxic compounds that show differential cytotoxicity against isogenic chicken DT40 cell lines with known DNA damage response pathways - wild type cell line (AID 743012); further: nearly all actives have a fitted effect of over 60% in size; further: potency means the concentration at half of the fitted maximal effect
How it was run: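 Using parental DT40 (300 cells/well), compounds delivered in DMSO incubate 40 h at 37 C/5% CO2. CellTiter-Glo reagent then stands 30 min at room temperature, and luminescence gives cell viability.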

[3] = qHTS assay for identifying genotoxic compounds that show differential cytotoxicity against isogenic chicken DT40 cell lines with known DNA damage response pathways - Rev3 mutant cell line (AID 743014); further: nearly all actives have a fitted effect of over 55% in size; further: potency means the concentration at half of the fitted maximal effect
[4] = qHTS assay to identify small molecule antagonists of the androgen receptor (AR) signaling pathway - cell viability counter screen (AID 743033; further: nearly all actives have a fitted effect of over 45% in size; further: potency means the concentration at half of the fitted maximal effect)
[5] = qHTS assay to identify small molecule antagonists of the androgen receptor (AR) signaling pathway using the MDA cell line - cell viability counter screen (AID 743041; further: nearly all actives have a fitted effect of over 45% in size; further: potency means the concentration at half of the fitted maximal effect)
How it was run: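 Same-well cytotoxicity was assessed by CellTiter-Fluor in MDA-kb2 AR-luc cells after 16 h of compound treatment under R1881 agonism.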

[6] = qHTS assay for identifying genotoxic compounds that show differential cytotoxicity against isogenic chicken DT40 cell lines with known DNA damage response pathways - Rad54/Ku70 mutant cell line (AID 743015); further: nearly all actives have a fitted effect of over 60% in size; further: potency means the concentration at half of the fitted maximal effect
[7] = biological target: Androgen receptor (Homo sapiens) (UniProt P10275); experiment: qHTS assay to identify small molecule agonists of the androgen receptor (AR) signaling pathway using the MDA cell line (AID 743040; further: nearly all actives have a fitted effect of over 20% in size)
Chain of Androgen receptor (Homo sapiens) (P10275 whole entry, looked up): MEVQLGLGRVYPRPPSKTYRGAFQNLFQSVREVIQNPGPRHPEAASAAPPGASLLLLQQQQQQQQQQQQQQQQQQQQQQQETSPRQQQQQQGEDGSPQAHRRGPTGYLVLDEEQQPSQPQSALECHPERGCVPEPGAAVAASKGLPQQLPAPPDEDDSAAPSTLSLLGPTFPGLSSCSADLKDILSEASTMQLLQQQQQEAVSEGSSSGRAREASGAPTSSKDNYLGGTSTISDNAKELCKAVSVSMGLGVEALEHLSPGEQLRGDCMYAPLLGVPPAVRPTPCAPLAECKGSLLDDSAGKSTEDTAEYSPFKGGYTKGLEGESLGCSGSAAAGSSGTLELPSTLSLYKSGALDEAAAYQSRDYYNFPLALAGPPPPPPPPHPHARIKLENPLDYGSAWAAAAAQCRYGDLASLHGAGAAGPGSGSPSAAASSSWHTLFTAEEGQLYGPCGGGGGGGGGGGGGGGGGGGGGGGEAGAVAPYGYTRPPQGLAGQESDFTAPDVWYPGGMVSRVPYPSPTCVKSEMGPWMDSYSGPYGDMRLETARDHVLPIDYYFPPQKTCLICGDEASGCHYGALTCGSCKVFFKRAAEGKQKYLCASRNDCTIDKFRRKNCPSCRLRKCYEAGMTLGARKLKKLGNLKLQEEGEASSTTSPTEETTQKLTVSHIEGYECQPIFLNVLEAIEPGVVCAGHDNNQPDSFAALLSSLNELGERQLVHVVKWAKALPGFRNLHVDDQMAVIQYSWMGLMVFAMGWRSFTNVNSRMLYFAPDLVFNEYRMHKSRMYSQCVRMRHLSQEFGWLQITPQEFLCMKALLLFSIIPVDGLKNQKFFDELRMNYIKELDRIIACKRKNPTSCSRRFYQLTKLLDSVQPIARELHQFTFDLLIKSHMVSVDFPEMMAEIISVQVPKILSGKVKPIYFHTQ
How it was run: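 Human breast carcinoma MDA-kb2 reporter cells (MMTV-luc, AR/GR elements) were treated for 16 h at 37C in 0% CO2 following a 5 h settling period. Signal was quantified by ONE-Glo luminescence.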

[8] = biological target: Androgen receptor (Homo sapiens) (UniProt P10275); experiment: qHTS assay to identify small molecule antagonists of the androgen receptor (AR) signaling pathway using the MDA cell line (AID 743042; further: nearly all actives have a fitted effect of over 55% in size; further: potency means the concentration at half of the fitted maximal effect)
How it was run: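 MDA-kb2 breast carcinoma cells carrying MMTV-luciferase (AR/GR responsive) were co-treated with compounds and the agonist R1881 for 16 h at 37C. Inhibition read as ONE-Glo luminescence; CellTiter-Fluor fluorescence measured in parallel for cytotoxicity.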

[9] = biological target: Androgen receptor (Homo sapiens) (UniProt P10275); experiment: qHTS assay to identify small molecule antagonists of the androgen receptor (AR) signaling pathway (AID 743035; active means well fitted inhibition curve with a large enough effect in the signal ratio in the repeat runs, not every such curve was filed as active; the % refers to the signal ratio; further: potency means the concentration at half of the fitted maximal effect)
How it was run: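 Using qHTS, AR-UAS-bla GripTite HEK293 cells received compound, then R1881, and were cultured 16 h at 37C/5% CO2 before a 2 h room-temperature LiveBLAzer B/G FRET substrate step and fluorescence measurement.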

[10] = biological target: Androgen receptor (Homo sapiens) (UniProt P10275); experiment: qHTS assay to identify small molecule agonists of the androgen receptor (AR) signaling pathway (AID 743036; active means well fitted activation curve with a large enough effect in the signal ratio in the repeat runs, with a control signal flat, not every such curve was filed as active; the % refers to the signal ratio)
How it was run: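 Quantitative HTS of the Tox21 10K library in HEK293 cells bearing a stably integrated UAS-controlled beta-lactamase reporter. Compound exposure lasted 16 h at 37C. Reporter activity was detected by FRET substrate fluorescence after 2 h at room temperature.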

Measured: Potency

O=c1oc2cc(O)ccc2c2oc3cc(O)ccc3c12
inactive: [1] | [2] | [3] | [4] | [5]

CCC(C)[O-].CCC(C)[O-].CCOC(=O)/C=C(/C)[O-].[Al+3]
inactive: [1] | [2] | [3] | [4] | [5]

O=c1[nH]c(=O)n([C@H]2C[C@H](O)[C@@H](CO)O2)cc1F
active: [2] 0.0053 µM | [3] 0.0038 µM | [6] 0.0019 µM
inactive: [1] | [4] | [5]

CCCCC(CC)COC(=O)CCCCC(=O)OCc1ccccc1 (configuration not stated)
inactive: [1] | [2] | [3] | [6] | [4] | [5]

OC[C@@H](O)[C@@H](O)CO
inactive: [1] | [2] | [3] | [6] | [4] | [5]

CC(C(=O)O)c1ccc2c(c1)[nH]c1ccc(Cl)cc12 (configuration not stated)
inactive: [1] | [2] | [3] | [6] | [4] | [5]

C[C@@H](O)[C@H](N)C(=O)O
inactive: [1] | [2] | [3] | [6] | [4] | [5]

COc1ccc2cc1Oc1ccc(cc1)C[C@H]1c3c(cc4c(c3Oc3cc5c(cc3OC)CCN(C)[C@@H]5C2)OCO4)CCN1C
inactive: [1] | [7] | [8]
active: [2] 7.5 µM | [3] 8.41 µM | [6] 8.41 µM

O=S(=O)(O)c1ccc(N=Nc2c(O)ccc3ccccc23)cc1
inactive: [1]
active: [2] 61.1 µM | [3] 30.6 µM | [6] 54.5 µM | [5] 27.3 µM

O=C(O)c1cc(O)c2ccccc2c1O
active: [2] 6.11 µM | [6] 6.11 µM
inactive: [1] | [4]

O=C(O)Cc1ccccc1Nc1c(Cl)cccc1Cl
inactive and 68.6 µM (active): [6]
not listed: [3]
inactive: all other assays above

Nc1nc(N)nc(-c2cc(Cl)ccc2Cl)n1
inactive: [1] | [2] | [3] | [4] | [5]

CC(CCc1ccccc1)NCC(O)c1ccc(O)c(C(N)=O)c1 (configuration not stated)
inactive: [1] | [2] | [3] | [6] | [4] | [5]

COC(C)=O
inactive: [1] | [2] | [3] | [6] | [4] | [5]

Cc1ccc(O)c(O)c1
active: [1] 53.4 µM | [2] 16.7 µM | [3] 13.3 µM | [6] 21.1 µM
inactive: [4] | [5]

Cc1cc(-n2nc3ccc(Cl)cc3n2)c(O)c(C(C)(C)C)c1
inactive: [1] | [2] | [3] | [6] | [4] | [5]

c1ccc(C(O[C@@H]2CCCN(CCc3ccc4c(c3)OCO4)C2)c2ccccc2)cc1
inactive: [1] | [4] | [5]
active: [2] 38.6 µM | [3] 30.6 µM | [6] 30.6 µM

CC/C=C\CCCCCO
inactive: [1] | [2] | [3] | [6] | [4] | [5]

CC1(C)CCC[C@]2(C)[C@H]3CCO[C@]3(C)CC[C@@H]12
inactive: [1] | [2] | [3] | [6] | [4] | [5]

CCO[Si](OCC)(OCC)OCC
inactive: [1] | [2] | [3] | [4] | [5]

CN(C)C(=O)COC(=O)Cc1ccc(OC(=O)c2ccc(N=C(N)N)cc2)cc1
inactive: [1] | [2] | [3] | [6] | [4] | [5]

Cc1c(C)c2c(c(C)c1OC(=O)c1cccnc1)CC[C@@](C)(CCC[C@H](C)CCC[C@H](C)CCCC(C)C)O2
inactive: [1] | [2] | [3] | [6] | [4] | [5]

CCCCCCOC(=O)C(C)CC (configuration not stated)
not listed: [3]
inactive: all other assays above

C=C(CC)C(=O)c1ccc(OCC(=O)O)c(Cl)c1Cl
active: [2] 18.8 µM and 43 µM | [3] 26.6 µM and 48.2 µM | [6] 29.8 µM and 48.2 µM | [5] 54.1 µM
inactive: [1] | [4]

COc1c(C)c2c(c(O)c1C/C=C(\C)CCC(=O)OCCN1CCOCC1)C(=O)OC2
inactive: [1] | [7] | [5] | [8]
active: [2] 0.531 µM | [3] 0.422 µM | [6] 0.422 µM | [9] 0.674 µM

OC12N=C(c3ccccc3)SC1Cc1cc(Cl)ccc12 (configuration not stated)
active: [2] 68.6 µM | [3] 68.6 µM | [6] 43.3 µM
inactive: [1] | [5]

O[C@@H]([C@H](O)[C@H](O)CBr)[C@H](O)CBr
inactive: [1] | [2] | [3] | [6] | [4] | [5]

CC(C)NC[C@@H](O)COc1ccc(CC(N)=O)cc1
inactive: [1] | [2] | [3] | [5]

O=S(=O)(O)c1ccccc1/C=C/c1ccc(-c2ccc(/C=C/c3ccccc3S(=O)(=O)O)cc2)cc1
inactive: [1] | [2] | [3] | [6] | [4] | [5]

O=C(c1ccc(O)c(O)c1)c1ccc(O)cc1O
inactive: [1] | [4] | [5]
active: [2] 43.2 µM | [3] 21.6 µM | [6] 8.62 µM

C=C(C)C(=O)OCCCCCCCCCC
inactive: [1] | [2] | [3] | [6] | [5]

CCC(=O)OC(=O)CC
inactive: [1] | [2] | [3] | [6] | [4] | [5]

CCN1C(=O)c2ccccc2C1Nc1ccc(OCCN2CCCCC2)cc1 (configuration not stated)
active: [2] 26.6 µM
not listed: [6]
inactive: all other assays above

O=C1NC(=O)[C@@H]2CC=CC[C@H]12
inactive: [1] | [4] | [5]
active: [2] 61.1 µM | [3] 48.6 µM

CC1=CCC(=C(C)C)CC1
inactive: [1] | [2] | [3] | [6] | [4] | [5]

CCCCCCCCCCCCCC[N+](C)(C)C
active: [1] 13.4 µM and 29.9 µM and 13.8 µM | [2] 237 nM and 527 nM and 217 nM | [3] 298 nM and 469 nM and 193 nM | [6] 376 nM and 469 nM and 217 nM | [4] 15.1 µM and 21.8 µM | [5] 18.8 µM and 41.8 µM

O=C1CCc2cc(OCCCCc3nnnn3C3CCCCC3)ccc2N1
inactive: [1] | [2] | [3] | [4] | [5]

CCc1ccc(Br)cc1
inactive: [1] | [2] | [6] | [4] | [5]

Clc1sc(Cl)c(Cl)c1Cl
not listed: [2]
inactive: all other assays above

C1CCC(SSC2CCCCC2)CC1
inactive: [1] | [2] | [6] | [4] | [5]

C#C[C@]1(OC(C)=O)CC[C@H]2[C@@H]3CCC4=C[C@@H](OC(C)=O)CC[C@@H]4[C@H]3CC[C@@]21C
active: [2] 3.76 µM and 6.68 µM | [6] 10.6 µM and 11.9 µM
inactive: [1] | [4] | [5]

Cc1nc2n(c(=O)c1CCN1CCC(c3noc4cc(F)ccc34)CC1)CCCC2
active: [2] 9.44 µM
inactive: [1] | [6] | [4] | [5]

CCC(COC(=O)CCS)(COC(=O)CCS)COC(=O)CCS
inactive: [1] | [2] | [4] | [5]

O=C(O)c1cc(-c2ccc(F)cc2F)ccc1O
inactive: [1] | [2] | [6] | [4] | [5]

NC(=O)c1cccc([N+](=O)[O-])c1
not listed: [2] | [10]
inactive: all other assays above

Nc1nc(-c2ccccc2)cs1
inactive: [1] | [2] | [6] | [4] | [5]

Cc1nc(-c2ccc(Cl)cc2)oc1COC(C)(C)C(=O)O
inactive: [1] | [2] | [6] | [4] | [5]

CC(C)(C)c1ccc(C(O)CCCN2CCC(C(O)(c3ccccc3)c3ccccc3)CC2)cc1 (configuration not stated)
active: [2] 4.22 µM and 3.76 µM | [6] 9.44 µM
inactive: [1] | [4] | [5]

Cc1ccc(-c2ccccc2)cc1
inactive: [1] | [2] | [6] | [4] | [5]

CC(C)CCCCCOC(=O)CCS
inactive: [1] | [2] | [6] | [4] | [5]

CCCCOC(=O)CO
inactive: [1] | [2] | [6] | [4] | [5]

C=CCCC(=O)/C=C/C1C(C)=CCCC1(C)C (configuration not stated)
inactive: [1] | [2] | [4] | [5]

CN(C)c1ccc(C(=C2C=CC(=[N+](C)C)C=C2)c2ccc(N(C)C)cc2)cc1
active: [1] 6.01 µM and 3.45 µM and 9.77 µM | [2] 335 nM and 542 nM and 193 nM | [6] 422 nM and 483 nM and 193 nM | [4] 1.69 µM and 1.37 µM and 347 nM | [9] 0.347 µM | [5] 3.35 µM and 7.66 µM and 4.33 µM | [8] 2.37 µM and 859 nM and 864 nM
inactive: [7]

OC1CCC(C2CCCCC2)CC1 (configuration not stated)
inactive: [1] | [2] | [4] | [5]

CCCCOC(=O)CC
inactive: [1] | [2] | [6] | [4] | [5]

Reference: PubChem BioAssay (Tox21)
